These results are taken from PubChem BioAssay.

Molecules are shown by their SMILES. Active and inactive are the calls of the source.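 Rule for the calls, unless noted: active = inhibition above the screen-wide mean plus 3 SD, about 51%; inactive = the rest.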

As usually defined, the inhibition is the relative decrease from the control value, in per cent.

Assay [1] in a line: reduced mouse 2C T cell binding to pMHC/ICAM-1 vesicles – MLPCN validation set, flow cytometry, LFA-1/ICAM-1 modulator project, pilot screen (AID 2523;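 active = response below a set limit, under 55% cells CD8-positive and vesicle-bound, and CD8 cells' 90th-percentile brightness under 279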;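 for vesicle binding response: mean PE anti-B7-1 fluorescence of CD8+ cells relative to row control; 100% = QL9-loaded vesicles with DMSO vehicle in the same plate row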). As to conditions: 2C mouse CD8+ T cells, at 7 µM, stronger effect = lower value; double positive events: measured here: CD8+/vesicle+ event percentage. A general note: A flow cytometer gives signals particle by particle.
Assay [2] has as its target Integrin beta-1 (Homo sapiens) + Integrin alpha-4 (Homo sapiens) (UniProt P13612+P05556). The experiment in a line: alpha4beta1 integrin LIBS antibody binding reduction – U937 cells, HUTS-21 mAb, flow cytometry, validation set, VLA-4 allosteric modulator project, pilot screen (AID 2674;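 active = inhibition above 50%, about 3 SD of the validation set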;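 note: antibody binding induced by the VLA-4 ligand LDV present at three times its Kd; 0% = LDV ligand with antibody and no compound and 100% = antibody without LDV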). As to conditions: HUTS-21 LIBS mAb binding, at 6.7 µM, stronger effect = higher value, binding induced by LDV ligand.

A short description of assay [3]: calorie-restriction mimetic ROS inhibitors, yeast – validation compound set, pilot screen (AID 2706;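 active = superoxide response below 65% of plate, a cut near 3 SD across the whole screen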;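 note: yeast exposed to compound for one week at 30 degrees C before staining; 100% = mean of all compound wells on the same plate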). To be noted: S. cerevisiae aging, superoxide DHE fluorescence; at 10 µM, stronger effect = lower value.
Assay [4] concerns the target Beta-adrenergic receptor kinase 1 (Homo sapiens) (UniProt P25098). The experiment in a line: GRK2 binders displacing RNA aptamer, biochemical, validation, human GRK2, bead flow cytometry (AID 488806;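 active = aptamer binding inhibition above 30%, about 3 SD of noise from non-fluorescent compounds; inactive = inhibition at or below 30%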). As to conditions: bead-bound GRK2, FAM-aptamer displacement, at 10 µM, stronger effect = higher value.
The target in assay [5] is Beta-2 adrenergic receptor (Homo sapiens) (UniProt P07550). The experiment in a line: agonist-induced loss of surface beta2AR – cell-based, FAP fluorogen, flow cytometry, validation set, pilot screen (AID 504459;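 active = percent response above 42, roughly 3 SD of non-fluorescent test compounds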;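 note: agonist-driven loss of surface beta2AR via internalization measured by FAP dye flow cytometry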). As to conditions: Am2.2-beta2AR cells, at 10 µM, stronger effect = higher value.
Beta-2 adrenergic receptor (Homo sapiens), sequence (P07550 whole entry, looked up): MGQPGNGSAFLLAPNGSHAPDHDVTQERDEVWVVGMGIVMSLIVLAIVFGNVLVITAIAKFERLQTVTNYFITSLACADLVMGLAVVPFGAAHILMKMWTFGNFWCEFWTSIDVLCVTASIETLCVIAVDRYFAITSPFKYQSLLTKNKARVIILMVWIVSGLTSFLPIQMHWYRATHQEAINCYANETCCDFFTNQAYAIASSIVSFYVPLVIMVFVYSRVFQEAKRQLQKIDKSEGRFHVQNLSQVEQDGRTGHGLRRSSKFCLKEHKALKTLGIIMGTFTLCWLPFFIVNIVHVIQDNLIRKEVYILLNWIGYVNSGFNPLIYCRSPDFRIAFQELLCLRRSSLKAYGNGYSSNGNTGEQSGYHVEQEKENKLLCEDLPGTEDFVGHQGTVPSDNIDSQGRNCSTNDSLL
Assay [6] deals with AP-2 complex subunit beta (Homo sapiens) (UniProt P63010). The experiment in a line: beta-arrestin/AP2 interaction blockers – biochemical, validation set, GST-AP2 beads, flow cytometry, pilot screen (AID 504541;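 active = inhibition above 54%, about 3 SD of non-fluorescent compounds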;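 note: AP2 carries R879A mutation and is captured from E. coli lysate; bead-bound FITC arrestin peptide fluorescence measuring arrestin peptide binding to AP2; 0% = DMSO wells and 100% = excess unlabeled arrestin peptide control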). To be noted: FITC arrestin peptide, at 10 µM, stronger effect = higher value, AP2 beta2 appendage fragment, R879A mutant.
AP-2 complex subunit beta (Homo sapiens), sequence (P63010 whole entry, looked up, the tested form may be a part, one chain of several): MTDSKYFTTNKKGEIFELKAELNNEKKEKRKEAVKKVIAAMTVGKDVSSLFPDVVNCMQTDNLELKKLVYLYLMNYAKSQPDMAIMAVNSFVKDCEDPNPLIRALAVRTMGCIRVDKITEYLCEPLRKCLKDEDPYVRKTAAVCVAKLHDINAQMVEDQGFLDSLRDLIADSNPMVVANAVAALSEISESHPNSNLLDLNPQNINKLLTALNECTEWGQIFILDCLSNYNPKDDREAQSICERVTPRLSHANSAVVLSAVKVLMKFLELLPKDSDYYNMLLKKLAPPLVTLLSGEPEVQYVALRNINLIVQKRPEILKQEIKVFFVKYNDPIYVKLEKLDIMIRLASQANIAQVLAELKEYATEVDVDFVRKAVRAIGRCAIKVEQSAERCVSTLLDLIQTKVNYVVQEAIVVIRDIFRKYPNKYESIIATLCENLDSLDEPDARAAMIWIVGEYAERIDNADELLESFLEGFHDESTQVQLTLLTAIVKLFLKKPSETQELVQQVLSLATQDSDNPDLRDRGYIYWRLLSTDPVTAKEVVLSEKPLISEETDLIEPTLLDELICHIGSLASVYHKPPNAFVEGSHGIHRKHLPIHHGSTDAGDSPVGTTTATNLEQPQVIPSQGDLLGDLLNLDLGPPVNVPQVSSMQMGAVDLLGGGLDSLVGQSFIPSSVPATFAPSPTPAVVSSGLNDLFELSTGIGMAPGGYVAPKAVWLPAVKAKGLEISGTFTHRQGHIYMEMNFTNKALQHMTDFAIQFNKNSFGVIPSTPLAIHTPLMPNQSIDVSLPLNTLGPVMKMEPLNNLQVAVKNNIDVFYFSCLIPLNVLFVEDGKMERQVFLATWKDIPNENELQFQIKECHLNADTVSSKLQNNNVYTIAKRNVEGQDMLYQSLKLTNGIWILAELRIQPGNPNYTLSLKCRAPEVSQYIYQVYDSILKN
Assay [7] in a line: cytosolic pH regulators acting via V-ATPase – S. cerevisiae, pHLuorin, HTS validation (AID 504600; in the data active = response above about 15%;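 note: plate controls were DMSO for no effect and reference compound for full effect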). As to conditions: V-ATPase proton transport, at 10 µM, stronger effect = higher value.
Assay [8] deals with anti-desmoglein-3 scFv antibody binding to human DSG3. The assay is described as follows: blockers of pathogenic pemphigus antibody–desmoglein-3 binding – biochemical, validation compound set, bead-based, flow cytometry, pilot screen (AID 588368;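 active = binding below the plate cutoff, the plate median minus 3 SD, with a reading above zero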;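 note: signal is the median channel fluorescence of bead-bound GFP antibody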). As to conditions: Protein G beads, DSG3-Fc, scFv-GFP binding, at 10 µM, stronger effect = lower value.
Assay [9] is described as follows: Nile Red efflux blockade in pump-expressing yeast – validation compound set, multiplex, phenotypic, pilot screen (AID 588506;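 active = efflux inhibition above 0.42, the validation set average plus 4 SD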;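 note: Nile Red retained in cells so higher fluorescence means more efflux inhibition; 0 = negative control wells and 1 = enniatin B 25 µM full block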). To be noted: S. cerevisiae pump-expressing triplex, Nile Red efflux flow cytometry; at 10 µM; stronger effect = higher value; the pumps come from Candida albicans.
Assay [10] addresses ATP-binding cassette sub-family B member 6 (Homo sapiens) (UniProt Q9NP58). The assay is described as follows: blockers of ABCB6-driven porphyrin uptake – K562-ABCB6 cells, flow cytometry, validation set, pilot screen (AID 588550).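 Note: 0% = DMSO wells and 100% = benzethonium chloride 70 µM positive control.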 To be noted: K562-ABCB6 porphyrin accumulation, 1 h, at 10 µM, stronger effect = higher value.
Assay [11] can be described thus: AML differentiation inducers, ER-HoxA9 marrow cells – cell-based, GFP/MAC1 double positive, flow cytometry, validation set, primary screen (AID 588685;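 active = differentiation response of at least 50%, scaled between solvent and reference control, from cells with both markers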;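 note: compound exposure lasts four days before antibody staining and flow analysis; 0% = DMSO wells and 100% = 5 µM fulvestrant positive control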). To be noted: stronger effect = higher value, normalized: vehicle 0, fulvestrant 100.

ATP-binding cassette sub-family B member 6 (Homo sapiens), sequence (Q9NP58 whole entry, looked up): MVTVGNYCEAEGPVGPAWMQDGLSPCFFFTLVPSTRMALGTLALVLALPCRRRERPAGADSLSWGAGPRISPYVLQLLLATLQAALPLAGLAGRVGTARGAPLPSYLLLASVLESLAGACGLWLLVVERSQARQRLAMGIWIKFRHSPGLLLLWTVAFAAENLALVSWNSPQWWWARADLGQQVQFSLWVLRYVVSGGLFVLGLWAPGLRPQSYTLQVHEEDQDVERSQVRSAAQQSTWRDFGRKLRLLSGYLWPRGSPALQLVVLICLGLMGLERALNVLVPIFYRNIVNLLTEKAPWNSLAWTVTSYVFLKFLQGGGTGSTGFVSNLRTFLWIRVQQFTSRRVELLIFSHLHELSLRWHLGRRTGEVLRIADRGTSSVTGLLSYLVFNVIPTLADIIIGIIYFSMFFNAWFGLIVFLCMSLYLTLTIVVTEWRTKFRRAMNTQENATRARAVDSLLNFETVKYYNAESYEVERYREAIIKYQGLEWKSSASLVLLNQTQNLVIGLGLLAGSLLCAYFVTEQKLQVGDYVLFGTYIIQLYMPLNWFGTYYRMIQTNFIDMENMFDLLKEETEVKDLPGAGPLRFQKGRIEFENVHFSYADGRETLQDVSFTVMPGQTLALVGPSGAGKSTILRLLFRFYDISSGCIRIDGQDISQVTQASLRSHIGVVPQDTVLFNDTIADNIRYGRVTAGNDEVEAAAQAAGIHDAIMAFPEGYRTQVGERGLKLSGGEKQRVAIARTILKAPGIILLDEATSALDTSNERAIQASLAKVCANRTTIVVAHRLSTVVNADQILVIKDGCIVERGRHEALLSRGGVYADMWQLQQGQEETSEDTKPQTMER
Beta-adrenergic receptor kinase 1 (Homo sapiens), sequence (P25098 whole entry, looked up): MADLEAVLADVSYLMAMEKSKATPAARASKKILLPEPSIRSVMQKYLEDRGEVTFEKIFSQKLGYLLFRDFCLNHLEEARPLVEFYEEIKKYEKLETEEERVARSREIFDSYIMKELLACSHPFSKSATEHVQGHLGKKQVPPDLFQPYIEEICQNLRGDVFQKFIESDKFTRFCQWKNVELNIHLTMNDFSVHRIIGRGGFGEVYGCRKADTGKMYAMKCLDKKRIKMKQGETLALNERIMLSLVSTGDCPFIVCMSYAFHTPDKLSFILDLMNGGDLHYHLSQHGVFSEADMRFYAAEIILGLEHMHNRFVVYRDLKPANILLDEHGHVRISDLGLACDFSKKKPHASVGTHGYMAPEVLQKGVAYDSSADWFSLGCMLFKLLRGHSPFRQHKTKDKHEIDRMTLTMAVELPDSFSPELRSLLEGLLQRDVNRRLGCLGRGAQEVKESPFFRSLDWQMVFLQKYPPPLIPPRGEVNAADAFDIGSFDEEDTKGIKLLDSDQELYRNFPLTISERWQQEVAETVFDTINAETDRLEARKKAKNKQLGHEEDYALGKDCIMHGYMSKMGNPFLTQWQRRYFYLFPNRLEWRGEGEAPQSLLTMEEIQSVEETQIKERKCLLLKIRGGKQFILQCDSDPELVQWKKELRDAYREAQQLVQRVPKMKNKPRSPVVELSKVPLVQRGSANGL
Integrin beta-1 (Homo sapiens) + Integrin alpha-4 (Homo sapiens), sequence (P05556 whole entry, looked up): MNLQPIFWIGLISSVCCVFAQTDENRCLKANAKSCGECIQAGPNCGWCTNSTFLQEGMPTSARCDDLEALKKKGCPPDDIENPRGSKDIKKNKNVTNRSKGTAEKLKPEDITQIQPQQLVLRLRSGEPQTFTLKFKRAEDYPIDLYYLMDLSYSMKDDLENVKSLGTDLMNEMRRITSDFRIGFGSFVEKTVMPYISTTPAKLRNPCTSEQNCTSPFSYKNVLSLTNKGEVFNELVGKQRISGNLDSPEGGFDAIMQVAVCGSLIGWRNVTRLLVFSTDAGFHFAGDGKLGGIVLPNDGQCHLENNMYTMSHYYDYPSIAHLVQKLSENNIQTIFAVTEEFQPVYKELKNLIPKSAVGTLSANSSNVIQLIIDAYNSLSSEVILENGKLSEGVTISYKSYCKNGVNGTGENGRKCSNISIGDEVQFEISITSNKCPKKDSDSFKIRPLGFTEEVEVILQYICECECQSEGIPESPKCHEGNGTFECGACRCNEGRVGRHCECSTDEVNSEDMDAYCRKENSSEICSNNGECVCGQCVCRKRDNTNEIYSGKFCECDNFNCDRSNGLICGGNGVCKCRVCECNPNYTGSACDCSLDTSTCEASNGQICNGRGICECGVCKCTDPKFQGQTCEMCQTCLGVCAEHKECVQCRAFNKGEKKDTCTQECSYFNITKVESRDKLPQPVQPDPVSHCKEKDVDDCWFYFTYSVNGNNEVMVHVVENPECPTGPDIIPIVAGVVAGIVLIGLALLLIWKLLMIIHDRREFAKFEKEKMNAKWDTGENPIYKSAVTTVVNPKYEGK
Integrin beta-1 (Homo sapiens) + Integrin alpha-4 (Homo sapiens), sequence (P13612 whole entry, looked up): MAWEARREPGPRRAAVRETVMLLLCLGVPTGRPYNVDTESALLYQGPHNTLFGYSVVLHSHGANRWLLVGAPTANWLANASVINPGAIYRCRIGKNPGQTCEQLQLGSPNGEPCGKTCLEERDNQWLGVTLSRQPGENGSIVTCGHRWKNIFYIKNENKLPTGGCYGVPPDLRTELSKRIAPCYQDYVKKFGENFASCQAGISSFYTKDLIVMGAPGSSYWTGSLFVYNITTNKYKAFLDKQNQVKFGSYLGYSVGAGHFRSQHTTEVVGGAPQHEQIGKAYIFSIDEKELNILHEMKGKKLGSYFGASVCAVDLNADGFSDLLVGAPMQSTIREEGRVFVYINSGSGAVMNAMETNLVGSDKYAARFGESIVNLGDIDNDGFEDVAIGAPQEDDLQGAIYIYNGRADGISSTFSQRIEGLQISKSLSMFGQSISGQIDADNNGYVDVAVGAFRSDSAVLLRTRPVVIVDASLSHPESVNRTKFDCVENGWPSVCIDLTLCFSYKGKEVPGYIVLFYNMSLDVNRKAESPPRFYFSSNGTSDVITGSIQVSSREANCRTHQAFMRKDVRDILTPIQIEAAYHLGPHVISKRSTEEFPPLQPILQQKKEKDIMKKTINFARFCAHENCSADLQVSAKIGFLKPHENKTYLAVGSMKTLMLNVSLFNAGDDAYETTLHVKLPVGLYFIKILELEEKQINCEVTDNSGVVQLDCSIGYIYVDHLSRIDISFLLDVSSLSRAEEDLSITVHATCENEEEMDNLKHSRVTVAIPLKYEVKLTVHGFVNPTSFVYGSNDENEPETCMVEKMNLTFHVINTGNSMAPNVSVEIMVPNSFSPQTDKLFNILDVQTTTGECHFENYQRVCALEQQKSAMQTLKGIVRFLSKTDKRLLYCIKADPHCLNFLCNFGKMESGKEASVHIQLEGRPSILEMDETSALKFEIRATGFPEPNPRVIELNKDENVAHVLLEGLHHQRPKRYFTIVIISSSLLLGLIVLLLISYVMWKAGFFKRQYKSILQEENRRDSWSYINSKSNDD

The compound `Cc1ccc2c(CN3CCN(Cc4ccc5c(c4)OCO5)CC3)cc(=O)oc2c1C` showed a double positive events in assay [1] of 58.4%. The vesicle binding response in [1] was 88.4% (inactive). Also, the inhibition in assay [2] was -7.79% (inactive); in [6] it was 4.85% (inactive); in assay [10] it was -11% (inactive). In addition, in assay [3], the superoxide response (% of plate) is 87.4% (inactive). Besides, in assay [4], the aptamer binding inhibition is -2% (inactive). For the same compound, the response in [5] was -2.16% (inactive); in [7], -2.29% (inactive). The binding (% of control) in assay [8] was 106% (inactive). The efflux inhibition (fraction of control) in assay [9] is -0.28 (inactive). Moreover, the differentiation response in assay [11] is -6.03% (inactive).
In assay [1], `C#CCN(C)CCCOc1ccc(Cl)cc1Cl` had a double positive events of 56.3%. For the same compound, the vesicle binding response in assay [1] was 64.3% (inactive). Further, the inhibition in assay [2] is -7.12% (inactive); in [6] it was -2.33% (inactive); in assay [10], 12% (inactive). Also, the superoxide response (% of plate) in assay [3] was 96.4% (inactive). Also, the aptamer binding inhibition in assay [4] is 0% (inactive). Moreover, the response was -6.11% (inactive) in [5] and 1.85% (inactive) in [7]. Also, the binding (% of control) in assay [8] is 96.3% (inactive). Moreover, in assay [9], the efflux inhibition (fraction of control) is 0.3 (inactive). In [11], the differentiation response is -1.64% (inactive).
On to `Cn1c(=O)c2c(nc(SCCN3CCCCC3)n2C)n(C)c1=O`, for which, in assay [1], the double positive events stood at 61.5%. Also, the vesicle binding response in [1] is 176% (inactive). Besides, the inhibition was -0.27% (inactive) in [2], -6.3% (inactive) in assay [6] and -2% (inactive) in assay [10]. The superoxide response (% of plate) in assay [3] is 85.5% (inactive). The aptamer binding inhibition in assay [4] was -3% (inactive). Also, the response in [5] was -25.4% (inactive); in [7], 1.6% (inactive). Moreover, in assay [8], the binding (% of control) is 110% (inactive). In addition, the efflux inhibition (fraction of control) in assay [9] is -0.13 (inactive). The differentiation response in [11] is -11.9% (inactive).
In the case of `COc1ccc(CCCC(=O)O)c(C)c1`, the double positive events in assay [1] worked out at 63.8%. The vesicle binding response in assay [1] was 282% (inactive). Besides, the figures for the inhibition in assay [2], in assay [6] and in assay [10] were -9.06% (inactive), 5.62% (inactive) and 17% (inactive), respectively. In [3], the superoxide response (% of plate) is 92.3% (inactive). For the same compound, the aptamer binding inhibition in assay [4] was -1% (inactive). Further, the figures for the response in assay [5] and in assay [7] were 1.17% (inactive) and -1.31% (inactive), respectively. In assay [8], the binding (% of control) is 111% (inactive). Moreover, the efflux inhibition (fraction of control) in assay [9] is -0.2 (inactive). The differentiation response in assay [11] is 0% (inactive).
Compound `CN(C)CCCNc1ncnc2c1cnn2-c1ccccc1` had a double positive events in assay [1] of 70.3%. In [1], the vesicle binding response is 336% (inactive). Besides, the inhibition in assay [2] was 16% (inactive); in assay [6], -0.95% (inactive); in assay [10], 12% (inactive). In addition, the superoxide response (% of plate) in [3] is 94.4% (inactive). For the same compound, in assay [4], the aptamer binding inhibition is -2% (inactive). The response in [5] is 8.67% (inactive); in assay [7], 1.69% (inactive). Moreover, the binding (% of control) in [8] is 97% (inactive). In addition, the efflux inhibition (fraction of control) in assay [9] is 0.12 (inactive). Moreover, the differentiation response in [11] was 23.2% (inactive).
In turn, `C#CCN(C)Cc1ccccc1` yielded a double positive events in [1] of 66.2%. Further, the vesicle binding response in [1] was 248% (inactive). Moreover, the inhibition in assay [2] was -2.82% (inactive); in [6], -10.1% (inactive); in assay [10], 2% (inactive). The superoxide response (% of plate) in assay [3] was 102% (inactive). Further, in assay [4], the aptamer binding inhibition was 2% (inactive). In addition, the results for the response in assay [5] and in [7] were -26.9% (inactive) and -1.24% (inactive), respectively. In addition, in [8], the binding (% of control) is 99.9% (inactive). Further, in assay [9], the efflux inhibition (fraction of control) was -0.04 (inactive). In addition, in [11], the differentiation response is -8.93% (inactive).
In turn, `CCN1C(=O)C(CC(=O)Nc2ccc(F)cc2)N(Cc2ccc3c(c2)OCO3)C1=S` (stereo not drawn) showed a double positive events in [1] of 56.3%. In addition, the vesicle binding response in [1] was 124% (inactive). In addition, the values for the inhibition in assay [2], in assay [6] and in assay [10] were 7.76% (inactive), -7.91% (inactive) and 4% (inactive), respectively. Also, the superoxide response (% of plate) in assay [3] is 101% (inactive). The aptamer binding inhibition in assay [4] is 0% (inactive). Also, the results for the response in assay [5] and in assay [7] were 22.9% (inactive) and 0.48% (inactive), respectively. For the same compound, the binding (% of control) in assay [8] was 107% (inactive). The efflux inhibition (fraction of control) in assay [9] is 0.44 (active). In assay [11], the differentiation response is 58.4% (active).
Take `COc1ccccc1-c1c(C(F)(F)F)oc2cc(OC(=O)c3ccc([N+](=O)[O-])cc3)ccc2c1=O`: the double positive events in [1] amounted to 61.5%. Also, in [1], the vesicle binding response was 160% (inactive). For the same compound, the inhibition is -1.97% (inactive) in assay [2], -4.55% (inactive) in [6] and 1% (inactive) in assay [10]. The superoxide response (% of plate) in assay [3] was 49.2% (active). In addition, the aptamer binding inhibition in assay [4] is 2% (inactive). Besides, the response in assay [5] is -19.4% (inactive); in [7], 1.11% (inactive). Moreover, the binding (% of control) in [8] was 99.3% (inactive). The efflux inhibition (fraction of control) in [9] was 0.04 (inactive). In addition, the differentiation response in assay [11] was -5.97% (inactive).
`O=c1ccc2ccccc2o1` showed a double positive events in [1] of 62.3%. For the same compound, the vesicle binding response in assay [1] was 162% (inactive). Besides, the inhibition in [2] was -3.77% (inactive); in assay [6] it was 1.88% (inactive); in [10], -8% (inactive). In assay [3], the superoxide response (% of plate) was 95.1% (inactive). Further, the aptamer binding inhibition in assay [4] is -7% (inactive). Further, the response was 0.92% (inactive) in assay [5] and -9% (inactive) in assay [7]. Also, the binding (% of control) in assay [8] is 103% (inactive). The efflux inhibition (fraction of control) in assay [9] is -0.02 (inactive). In addition, in assay [11], the differentiation response is 2.74% (inactive).
